Most compounds without a hit are left out; they make up all but 6.1% or so of the library.
D3 ag = activates the human D3 dopamine receptor; max activation, %; AID 652048; D3R DiscoveRx beta-arrestin cells, luminescence, 90 min; 0.58% of 410,000 active; P35462; in the data active means max activation above about 30%; further: 0% is about no effect
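Agonist mode: compounds and dopamine controls were applied to plated cells for 90 min at 37 degrees C after an overnight attachment at 1500 cells/well. Luminescent read-out followed 30 - 60 minutes at room temperature with DiscoveRx detection reagent.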
D1 PAM = potentiators of human D1 dopamine receptor. P21728. HEK293 TREx D1 cells, calcium flux, dopamine EC20 potentiation. potentiation, % at 10 µM. 0.036% of 360,000 active. AID 504651; in the data active means potentiation above about 30%; further: 0% is about no effect
Target sequence (P21728 whole entry, looked up): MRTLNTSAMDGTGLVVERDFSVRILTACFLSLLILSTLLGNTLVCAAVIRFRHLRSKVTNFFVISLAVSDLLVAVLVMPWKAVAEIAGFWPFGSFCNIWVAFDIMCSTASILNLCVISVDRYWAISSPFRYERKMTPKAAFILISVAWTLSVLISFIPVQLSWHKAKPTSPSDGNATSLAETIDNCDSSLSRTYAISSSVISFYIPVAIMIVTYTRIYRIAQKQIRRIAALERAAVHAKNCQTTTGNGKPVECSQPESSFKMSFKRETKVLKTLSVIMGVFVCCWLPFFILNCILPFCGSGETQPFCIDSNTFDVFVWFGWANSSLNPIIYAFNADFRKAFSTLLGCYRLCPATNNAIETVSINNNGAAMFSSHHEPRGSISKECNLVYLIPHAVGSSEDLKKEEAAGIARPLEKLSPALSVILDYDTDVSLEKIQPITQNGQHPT
D1 antag = human D1 dopamine receptor antagonism; HEK293 TREx D1 cells, calcium flux, dopamine EC80; stronger effect = lower value; P21728; 3.2% of 360,000 active; activity change, negative = inhibition, % at 10 µM; AID 504652; in the data active means activity change below about -30%; further: on the % scale 0 is the no-effect control and ±100 the full control effect
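Using tetracycline-induced force-coupled D1 Hek293 cells and a calcium dye, signals were followed for 180 s after compound, then for 180 s after EC80 dopamine, to detect inhibitors.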
D1 ag = activates the human D1 dopamine receptor | P21728 | HEK293 T-REx D1 cells, calcium flux, agonist mode | activation, % at 2 µM | 1% of 360,000 active; in the data active means activation above about 30%; further: 0% is about no effect
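Inducible HEK293 T-REx D1 cells, force-coupled to calcium signalling, were plated at 4000 cells/well with tetracycline and held overnight at 30 C. After no-wash calcium dye loading, compound-evoked calcium rise over 180 s flagged agonists.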
DRD3 antagonist = D3 dopamine receptor (human) antagonism; D3R cells, DiscoveRx beta-arrestin luminescence, antagonist mode; stronger effect = lower value; 2.5% of 360,000 active; AID 652054; max response, negative = inhibition, %; P35462; in the data active means max response below about -50%; inconclusive means no clear call, values can overlap the other calls; further: on the % scale 0 is the no-effect control and ±100 the full control effect
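Cells plated overnight at 1500 cells/well, then exposed to library compounds with dopamine controls for 90 minutes at 37 degrees C. DiscoveRx reagent added for 30–60 minutes at room temperature; luminescence read, quantitative HTS format.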
Active calls of the source: *.

For Oc1ccc(Cl)cc1CNc1ccc(Br)cn1 the results were D3 ag -4, D1 PAM -7, D1 antag -21, D1 ag 9 and DRD3 antagonist -19.
`CCOC(=O)C1CCN(c2nc3c(S(=O)(=O)c4ccc(Br)cc4)nnn3c3ccsc23)CC1` gave D3 ag 1, D1 PAM 2, D1 antag 3 and D1 ag 4.
Screening COc1cccc(Nc2c([N+](=O)[O-])cncc2[N+](=O)[O-])c1 returned D3 ag -5, D1 PAM 3, D1 antag -1, D1 ag 2 and DRD3 antagonist -29.
For CCCn1c(N)c(N2CCCCC2)c(=O)n(CC(=O)Nc2ccc(OC(F)(F)F)cc2)c1=O the results were D3 ag 1, D1 PAM 4, D1 antag -30*, D1 ag 0 and DRD3 antagonist 14.
Screening CCOc1ccc(/C=C2\SC(=S)N(CCC(=O)N(CCO)c3ccccc3)C2=O)cc1 returned D3 ag -3, D1 PAM -3, D1 antag -31*, D1 ag 9 and DRD3 antagonist 16.
Screening CCCCNC(=O)C1CCN(Cc2ccc(OCc3ccccc3)cc2)CC1 returned D3 ag -7, D1 PAM -6, D1 antag -16, D1 ag 20 and DRD3 antagonist 0.
CC1=C(C(=O)NCc2ccccc2F)C2(CCCCC2)OC1=O was read as D3 ag -9, D1 PAM -1, D1 antag -9 and D1 ag -1.
O=C(C1CCCN(c2ncnc3c2nc2n3CCCCC2)C1)N1CCN(c2ccccc2F)CC1 (centres undefined) was read as D3 ag 1, D1 PAM 5, D1 antag -21, D1 ag 0 and DRD3 antagonist 12.
For O=C(NCc1ccccc1)N1CCN(c2ccccc2)CC1 the results were D3 ag 4, D1 PAM -8, D1 antag -15, D1 ag 14 and DRD3 antagonist 2.
For COc1ccc(NC(=O)c2ccc(Cl)c(S(=O)(=O)NCC3CCCO3)c2)c(OC)c1 (centres undefined) the results were D3 ag 0, D1 PAM 0, D1 antag 1, D1 ag 1 and DRD3 antagonist 2.
For O=C(CCNS(=O)(=O)c1ccc(Br)s1)Nc1ccc(Br)cc1 the results were D3 ag -6, D1 PAM -1, D1 antag -8 and D1 ag 9.
Cc1cc(C)cc(OCCSc2nc3ccc(NC(=O)COc4ccccc4)cc3s2)c1 was read as D3 ag 3, D1 PAM 0, D1 antag -1 and D1 ag 15.
For COc1ccc(NS(=O)(=O)c2csc(C(=O)Nc3ccccc3)c2)cc1 the results were D3 ag -2, D1 PAM -5, D1 antag -42*, D1 ag 17 and DRD3 antagonist -16.
COc1cc2c(cc1OC)C(C1C(=O)CC(C)(C)CC1=O)N(C(=O)CCl)CC2 (centres undefined) was read as D3 ag 10, D1 PAM -8, D1 antag 11, D1 ag 3 and DRD3 antagonist 1.
For COC(=O)c1[nH]c2ccc(C)cc2c1NC(=O)c1ccccc1[N+](=O)[O-] the results were D3 ag 6, D1 PAM -2, D1 antag -36*, D1 ag -1 and DRD3 antagonist -21.
Screening CC1(C)Cc2cccc(C(=O)NCc3ccco3)c2O1 returned D3 ag -7, D1 PAM -5, D1 antag -26, D1 ag 3 and DRD3 antagonist inconclusive.
FC(F)(F)c1cccc(Nc2nc(N3CCCC3)nc(N3CCCC3)n2)c1 was read as D3 ag 0, D1 PAM 0, D1 antag 8, D1 ag 2 and DRD3 antagonist 11.
`CCCNS(=O)(=O)c1ccc(Oc2ncc(C(F)(F)F)cc2Cl)cc1` gave D3 ag 1, D1 PAM -9, D1 antag -6, D1 ag 46* and DRD3 antagonist -18.
Screening O=C(OCC1CCNCC1)c1ccc2c(c1)OCO2 returned D3 ag 3, D1 PAM -5, D1 antag 5, D1 ag 4 and DRD3 antagonist 4.
`Cc1ccc(N2C(=O)/C(=C\c3ccc(C(C)C)cc3)N=C2SC2CCOC2=O)cc1` (centres undefined) gave D3 ag -11, D1 PAM -10, D1 antag -38*, D1 ag 2 and DRD3 antagonist inconclusive.
`CCN(c1ccccc1)S(=O)(=O)c1ccc(NC(=S)NC(=O)c2cccs2)cc1` gave D3 ag -11, D1 PAM -6, D1 antag 5, D1 ag 4 and DRD3 antagonist -74*.
For Clc1cc2c(c(CSc3nc4ccccc4n4cccc34)c1)OCOC2 the results were D3 ag -3, D1 PAM 3, D1 antag -47*, D1 ag 2 and DRD3 antagonist -2.
For COc1cc2ccccc2cc1C(=O)Nc1ccc2oc(-c3ccc(F)cc3Cl)nc2c1 the results were D3 ag 4, D1 PAM 1, D1 antag 4 and D1 ag -2.
Cc1ccc(S(=O)(=O)Nc2nncs2)cc1 was read as D3 ag -1, D1 PAM -3, D1 antag -17, D1 ag 4 and DRD3 antagonist -60*.
`CC(C)(C)N=C1NC(=NC(C)(C)C)c2ccccc21` gave D3 ag 3, D1 PAM -2, D1 antag -41*, D1 ag 19 and DRD3 antagonist -8.
Screening O=C(O)c1ccc(N/N=C/c2ccc(-c3cccc(Cl)c3)o2)cc1 returned D3 ag 13, D1 PAM 16, D1 antag -3, D1 ag 1 and DRD3 antagonist 11.
Screening COc1cccc(-n2c(-c3ccco3)nc3c(cnn3-c3ccc(C)cc3)c2=O)c1 returned D3 ag -11, D1 PAM -2, D1 antag -9 and D1 ag 7.
Screening Cc1ccc(P(=O)(c2ccc(C)cc2)[C@@H](NC(c2ccccc2)c2ccccc2)c2ccccc2)cc1 returned D3 ag -17 and DRD3 antagonist -109*.
Screening CN(C)CC1(C)Cc2ccsc2C1O (centres undefined) returned D3 ag 4 and DRD3 antagonist -1.
Screening Cc1ccc(C(=O)NCCc2ccncc2)cc1 returned D3 ag -1, D1 PAM -1, D1 antag -36*, D1 ag -1 and DRD3 antagonist 17.
Screening Cc1cc(C(C)(C)C)ccc1OCCCCN1CCCC1 returned D3 ag -15, D1 PAM 4, D1 antag -13, D1 ag 30 and DRD3 antagonist -11.
CCCC(=O)NC(c1ccccc1)c1ccc2cccnc2c1O (centres undefined) was read as D3 ag 31*, D1 PAM -2, D1 antag -1, D1 ag 1 and DRD3 antagonist inconclusive.
Screening CC(=O)NC/C(C)=N\Nc1ccc([N+](=O)[O-])cc1 returned D3 ag -6, D1 PAM -4, D1 antag 1, D1 ag 35* and DRD3 antagonist -19.

Screening data: PubChem BioAssay, National Center for Advancing Translational Sciences (NCATS)
